Records with an inconclusive call do not appear. Values without a mark were called inactive. The source made the active and inactive calls. The call rests on the fitted dose curve; in most records, active means well fitted cell-killing curve with a large enough effect; inconclusive means small, poorly fitted or top-dose-only effect; inactive means no such curve, though single readings can be large or run the other way.
Test: Quantitative High-Throughput drug screen in 47 multiple myeloma cell lines against the NCATS MIPE library collection: JIM3_ECACC cell viability assay (AID 1918963; further: nearly all actives have a fitted effect of over 35% in size)
Conditions: JIM3 myeloma viability, CellTiter-Glo ATP, 48 h; series mostly up to 45.8 µM; viability, percent of control: at the top concentration
Text: PI: Beverly A. Mock Ph.D.
Laboratory of Cancer Biology and Genetics,
Center for Cancer Research, National Cancer Institute,
National Institute of Health, Bethesda, Maryland
Drug resistance and disease progression are common in multiple myeloma (MM) patients, underscoring the need for new therapeutic combinations. […] We hypothesized that effective combinations would reduce MYC expression and enhance p16 activity. […] These preclinical data identify potentially useful drug combinations for evaluation in drug-resistant MM and reveal potential mechanisms of combined drug sensitivity.
Described herein is the primary MIPE qHTS used to cherrypick compounds. Validated compounds were then further tested for potential synergistic activiy.
[1] Peat TJ, Gaikwad SM, Dubois W, Gyabaah-Kessie N, Zhang S, Gorjifard S, Phyo Z, Andres M, Hughitt VK, Simpson RM, Miller MA, Girvin AT, Taylor A, Williams D, D'Antonio N, Zhang Y, Rajagopalan A, Flietner E, Wilson K, Zhang X, Shinn P, Klumpp-Thomas C, McKnight C, Itkin Z, Chen L, Kazandijian D, Zhang J, Michalowski AM, Simmons JK, Keats J, Thomas CJ, Mock BA. Drug combinations identified by high-throughput screening promote cell cycle transition and upregulate Smad pathways in myeloma. Cancer Lett. 2023 Aug 1;568:216284. doi: 10.1016/j.canlet.2023.216284. Epub 2023 Jun 24. PMID: 37356470; PMCID: PMC10408729.
SEQUENCE No. (e.g., 1, 2, 3, etc.); […] (e.g., Cells, Incubation, Reagent, etc.); VALUE and DESCRIPTION.
1; Cells; 5 uL; white, solid bottom 1536-well Greiner assay plate.
2; Compounds; 23 nL; Kalypsis pin tool (Wako USA) equipped with a 1536-well pin head to transfer to the assay plates.
3; Incubation; 48 hours; 37C incubation.
4; Reagent;5uL; CellTiter Glo (Promega).
5; Detector; 425V; Luminescence; Viewlux PerkinElmer.
NOTES (numbers refer to Sequence numbers above)
1. The cell-based screening methods employed in this study were like those previously published. Briefly, the corresponding myeloma cell lines were screened in 1,536-well plates with 500 cells, 5-uL per well for inhibition of cell viability (assessed by measuring ATP levels with CellTiterGlo).
2. NCATS MIPE 4.0 library of approved and investigational drugs were added using the Kalypsis pin tool. Wells treated with DMSO only for 100% viability and media only wells for 0% viability were used as controls.
3. The assay plates were covered and incubated for 48 hours in a 37C, 5% CO2 incubator with controlled humidity.
4. After 48 hours, CellTilter-GloTM luminescent substrate mix (Promega) reagent was added to the assay plate and plates we incubated for 5 min at room temperature.
5. Signal was measured as median relative luminescence units on a ViewLux (PerkinElmer) multiplate reader.
[1] Heske CM, Davis MI, Baumgart JT, Wilson K, Gormally MV, Chen L, Zhang X, Ceribelli M, Duveau DY, Guha R, Ferrer M, Arnaldez FI, Ji J, Tran HL, Zhang Y, Mendoza A, Helman LJ, Thomas CJ. Matrix Screen Identifies Synergistic Combination of PARP Inhibitors and Nicotinamide Phosphoribosyltransferase (NAMPT) Inhibitors in Ewing Sarcoma. Clin Cancer Res. 2017 Dec 1;23(23):7301-7311. doi: 10.1158/1078-0432.CCR-17-1121. Epub 2017 Sep 12. PMID: 28899971; PMCID: PMC6636827.
Potency means the concentration at half of the fitted maximal effect.

Row | Structure (SMILES) | viability, percent of control | Potency
1 | O=C(NCc1ccccc1)[C@H](Cc1ccccc1)NC(=O)[C@@H]1O[C@@H]1C(=O)NCCc1ccc(O)cc1 | 115% | 
2 | O=C(C=CC#Cc1cccc(NS(=O)(=O)c2ccccc2)c1)NO |  | 5.26 µM (active)
3 | CC(=O)N[C@H]1[C@@H]([C@H](O)[C@H](O)CO)OC(C(=O)O)=C[C@@H]1N=C(N)N | 120% | 
4 | C#CCC(Cc1cnc2nc(N)nc(N)c2n1)c1ccc(C(=O)N[C@@H](CCC(=O)O)C(=O)O)cc1 (stereo not given in full) |  | 0.0469 µM (active)
5 | O=C(O)[C@H](CC(=O)N1C[C@@H]2CCCC[C@H]2C1)Cc1ccccc1 | 134% | 
6 | Cn1c(Nc2ccc(C(F)(F)F)cc2)nc2cc(Oc3ccnc(-c4ncc(C(F)(F)F)[nH]4)c3)ccc21 |  | 18.7 µM (active)
7 | COc1ccc(Nc2cc(-c3cnc(N)nc3)nc(N3CCOCC3)n2)cn1 |  | 3.72 µM (active)
8 | OC[C@@H](O)[C@@H](O)[C@H](O)[C@@H](O)CO | 106% | 
9 | O=C1NC(=O)C(=Cc2ccc3nccc(-c4ccncc4)c3c2)S1 |  | 0.296 µM (active)
10 | CC(C)(O)Cn1c(NC(=O)c2ccc(-c3cn[nH]c3)s2)nc2cc(CN3CCOCC3)ccc21 |  | 1.32 µM (active)
11 | CCC[C@H]1C[C@H](C(=O)N[C@@H]([C@@H]2O[C@@H](SC)[C@@H](O)[C@@H](O)[C@@H]2O)[C@H](C)Cl)N(C)C1 | 106% | 
12 | Cc1ccccc1C(=O)Nc1ccc(C(=O)N2CCCC(O)c3cc(Cl)ccc32)c(C)c1 (stereo not given) | 110% | 
13 | CC1(C)[C@H](O[C@H]2O[C@H](C(=O)O)[C@@H](O)[C@H](O)[C@H]2O[C@@H]2O[C@H](C(=O)O)[C@@H](O)[C@H](O)[C@H]2O)CC[C@@]2(C)[C@H]1CC[C@]1(C)[C@H]2C(=O)C=C2[C@H]3C[C@@](C)(C(=O)O)CC[C@]3(C)CC[C@]21C | 149% | 
14 | CC(C)(C)[C@H](NC(=O)c1ccc(N)c(Cl)c1)C(=O)N1CCC[C@@H]1C(=O)N[C@H](C#N)CC(=O)O | 130% [at 3.51 µM] | 
15 | OCCNC1CCCc2c1[nH]c1ccc(-c3ccccc3)cc21 (stereo not given) |  | 18.7 µM (active)
16 | CC(C)C[C@H](NC(=O)[C@@H](NC(=O)c1cccc(-c2ccccc2)n1)[C@@H](C)O)B(O)O |  | 0.0372 µM (active)
17 | CCN(CC)Cc1ccc2cc(COC(=O)Nc3ccc(C(=O)NO)cc3)ccc2c1 |  | 1.48 µM (active)
18 | Oc1cc2c(cc1O)C1c3ccc(O)c(O)c3OCC1(O)C2 (stereo not given) | 119% | 
19 | CC(C)OC(=O)[C@H](C)N[P@](=O)(OC[C@H]1O[C@@H](n2ccc(=O)[nH]c2=O)[C@](C)(F)[C@H]1O)Oc1ccccc1 | 101% | 
20 | COc1cc2c(cc1OC)[C@@H]1C(=O)c3ccc4c(c3O[C@@H]1CO2)C=CC(C)(C)O4 |  | 8.33 µM (active)

Row | Structure (SMILES) | viability, percent of control | Potency
21 | CC(C)[C@H](CO)Nc1nc(Nc2cccc(Cl)c2)c2ncn(C(C)C)c2n1 |  | 18.7 µM (active)
22 | Cn1cc(C2=C(c3c4n(c5ccccc35)CCC(CN)C4)C(=O)NC2=O)c2ccccc21 (stereo not given) |  | 10.5 µM (active)
23 | Oc1cc(-c2nc(-c3ccccc3)[nH]c2-c2ccncc2)ccc1Cl |  | 20.9 µM (active)
24 | OCC(O)C(O)C(O)CO (stereo not given) | 101% | 
25 | O=C(Nc1cccc(Nc2ncc(Br)c(NCCc3cnc[nH]3)n2)c1)N1CCCC1 |  | 6.62 µM (active)
26 | C=C(C)[C@@H]1CC[C@]2(C)CC[C@]3(C)[C@H](CC[C@@H]4[C@@]5(C)CC[C@H](O)C(C)(C)[C@H]5CC[C@]43C)[C@@H]12 | 108% | 
27 | COc1cc(C)c(Sc2cnc(NC(=O)c3ccc(CNC(C)C(C)(C)C)cc3)s2)cc1C(=O)N1CCN(C(C)=O)CC1 (stereo not given) |  | 3.72 µM (active)
28 | O=C(Nc1nnc(-c2ccco2)o1)c1cc(-c2ccccc2)nc2ccccc12 |  | 18.7 µM (active)
29 | C=CC1=C(C(=O)O)N2C(=O)[C@@H](NC(=O)C(=NO)c3csc(N)n3)[C@H]2SC1 | 104% | 
30 | Nc1ccc(C(=O)Nc2cccc(-c3nc(N4CCOCC4)c4oc5ncccc5c4n3)c2)cn1 |  | 4.18 µM (active)
31 | C=C1CCC2[C@](C)(CO)C(O)CC[C@]2(C)C1CC=C1C(=O)OCC1O (stereo not given in full) | 92.3% [at 92.2 µM] | 
32 | NS(=O)(=O)OC[C@@H]1C[C@@H](n2ccc3c(N[C@H]4CCc5ccccc54)ncnc32)C[C@H]1O |  | 13.2 µM (active)
33 | Nc1nc(N)c2nc(-c3cccc(O)c3)c(-c3cccc(O)c3)nc2n1 |  | 9.35 µM (active)
34 | O=C(O)C=Cc1ccc(Cn2ccnc2)cc1 | 124% | 
35 | C[C@H]1[C@@H](OC(=O)CCC(=O)O)O[C@@H]2O[C@@]3(C)CC[C@@H]4[C@H](C)CC[C@@H]1[C@@]24OO3 |  | 6.62 µM (active)
36 | CC(=O)SCC(Cc1ccccc1)C(=O)NCC(=O)OCc1ccccc1 (stereo not given) |  | 3.72 µM (active)
37 | COc1cc([C@@H]2c3cc4c(cc3[C@H](O)[C@H]3COC(=O)[C@@H]23)OCO4)cc(OC)c1OC |  | 0.118 µM (active)
38 | C[C@H](CCC(=O)O)[C@H]1CC[C@H]2[C@@H]3[C@H](O)C[C@@H]4C[C@H](O)CC[C@]4(C)[C@@H]3CC[C@]12C | 101% | 
39 | O=C(NC1CC1)c1cccc(-c2ccc3c(NC(=O)C4CC4)n[nH]c3c2)c1 |  | 11.8 µM (active)
40 | CCC(C=C[C@@H]1OC(=O)C=C[C@H]1C)=C[C@H](C)CC=CC(C)=C[C@@H](C)C(=O)[C@@H](C)[C@H](O)[C@@H](C)CC(C)=CC(=O)O |  | 0.0349 µM (active)

Reference: PubChem BioAssay (NCATS)
